Assay outcomes as filed in PubChem.
TLR4 MyD88 blk = inhibitors of human TLR4-MyD88 binding; O00206; Cell-based TLR4-MyD88 binding inhibition assay; inhibition, % at 10 µM; 0.06% of 16,000 active; in the data active = inhibition above about 45%
rat GALR2 ag = GALR2 (rat) receptor agonism; O08726; cell-based GALR2 agonist screen; activation, % at 10 µM; 0.5% of 16,000 active; in the data active = activation above about 15%
KOR antag MB = blocks the human kappa opioid receptor, Maybridge compounds; OPRK1 cells, antagonist mode, fluorescence readout; inhibition, % at 9 µM; 0.4% of 16,000 active; AID 652031; in the data active = inhibition above about 50%
S1P1 agonist = activates the human S1P1 receptor. S1P1 agonist cell-based reporter assay. activation, % at 4.5 µM. 1.5% of 16,000 active; in the data active = activation above about 80%
Active calls of the source: *; nt = no result shown. A selection: hits, their analogues and other compounds. The true share with any hit is near 2.5%.

SMILES	TLR4 MyD88 blk	rat GALR2 ag	KOR antag MB	S1P1 agonist
COc1ccc(/C=N/OC(=O)c2cccs2)c(Cl)c1OC	-2	-7	-6	-7
O=C(Nc1ccc(OCc2ccccc2)cc1)N1CCN(Cc2ccncc2)CC1	-5	2	1	5
CSC(=NCCSC(C)(C)C)NS(=O)(=O)c1ccccc1	8	-8	3	0
COC(=O)c1cnn(-c2ccc(Cl)cc2)c1C=C(C#N)C#N	-15	-9	75*	-42
CC(C)n1cc(-c2noc(-c3cccs3)n2)c(=O)n(Cc2ccccc2)c1=O	-2	-6	13	92*
Cn1sc(=O)c2cc(S(=O)(=O)Nc3ccccc3N3CCCCC3)ccc21	-7	16*	14	-3
Cc1ccc(-c2csc3ncnc(NCc4ccco4)c23)cc1	8	-7	-4	87*
Cc1ccc(S(=O)(=O)NC(=O)Nc2ccccc2N2CCCCC2)cc1	-5	-8	18	-4
Oc1ccc(Br)cc1C=NCc1cccnc1	11	4	21	-6
C#Cc1cccc(NC(=O)c2sc3nc4c(c(-c5cccs5)c3c2N)CCCC4)c1	-4	-2	65*	21
CN1C2CCC1CC(NC(=O)CSCc1ccc(Cl)cc1Cl)C2 (stereo not drawn)	-11	51*	12	-2
CN(C)c1ccc(-n2nnnc2SCc2ccc(Cl)cc2)cc1	-11	1	59*	-1
Fc1ccc(NC(=S)N/N=C/c2cccnc2)cc1	7	-1	-10	-2
Cc1[nH]c2ccccc2c1SCc1n[nH]c(=S)n1C	-7	20*	-99	0
CCOC(=O)c1c(NC(=O)c2ccc([N+](=O)[O-])o2)nc(SC)n1Cc1cccs1	-5	-6	-10	87*
COc1ccc(S(=O)(=O)N2CCN(c3ccc(C(F)(F)F)cc3[N+](=O)[O-])CC2)cc1OC	-2	80*	-31	51
CCOc1ccc2nc(NC(=O)c3ccc([N+](=O)[O-])o3)sc2c1	7	-6	-14	-1
Clc1ccc2nc3c(nc2c1)Nc1ccccc1S3	43	-14	90*	64
O=C(Nc1ccc(Oc2cccc(C(F)(F)F)c2)nc1)c1ccc2c(c1)CCO2	-6	-1	-8	90*
CSC(=NCc1c(N(C)C)cccc1N(C)C)NS(=O)(=O)c1ccccc1	5	-8	3	95*
O/N=C/c1ccc(-c2cc(C(F)(F)F)cc(C(F)(F)F)c2)o1	14	-7	-5	92*
CSc1nc2c(c(-c3cccs3)c1C#N)CCCC2	4	-6	12	13
O=C1/C(=C/c2ccc(Cl)cc2)CCc2ccccc21	17	-4	13	2
Cc1cc(C)c(C#N)c(Sc2ccccn2)n1	-10	-2	4	-6
NC(=O)c1c(/N=C/c2cc(Br)ccc2O)sc2c1CCCC2	3	1	-7	-11
SMILES	TLR4 MyD88 blk	rat GALR2 ag	KOR antag MB	S1P1 agonist
COC(=O)c1cc(-c2ccc(OC)cc2)c(-c2ccc(OC)cc2)s1	-10	-12	78*	6
N#C/C(=N\Nc1ccc(F)cc1)C(=O)c1ccc(Cl)cc1	-9	-9	17	103*
CC(C)(O)C#Cc1ccc(/C=N/O)cc1	0	-8	-6	4
N#C/C(=C\c1ccc(Cl)c(Cl)c1)c1ccc(NC(N)=O)cc1	-196	135*	-201	-48
O=Cc1c(O)c2ccccc2c2ccccc12	0	-4	72*	14
CCOC(=O)c1c(C)nsc1N/N=C(\C#N)C(=O)c1ccc(Cl)cc1	-27	-12	40	113*
N#C/C(=C\c1ccc2c(c1)OCO2)C(=O)c1ccco1	-21	5	8	-7
CO/N=C(/N)c1[nH]ncc1Br	1	-7	18	-2
CS(=O)(=O)CS(=O)(=O)NNc1ncc(C(F)(F)F)cc1Cl	5	-4	-1	-2
O=C(Nc1ccccc1)Nc1ccc(Oc2cccc(C(F)(F)F)c2)nc1	2	-6	0	87*
CN(C)c1ccc(-n2nnnc2SCC(=O)c2cc3ccccc3o2)cc1	1	-3	2	-26
N#C/C(=C\c1c(Cl)cccc1Cl)C(=O)Nc1ccc(F)c(Cl)c1	-5	20*	43	31
COc1ccc([N+](=O)[O-])c(C=C(C#N)C#N)c1OC	1	-10	12	-6
CC(C)(O)C#Cc1ccccn1	3	27*	-6	-19
O=C(Nc1cccc(C(F)(F)F)c1)Nc1ccc2nonc2c1	-19	-1	-2	59
COc1cccc(/C=C(\C#N)c2ccc([N+](=O)[O-])cc2)c1OC	-3	-11	69*	-2
N#C/C(=C\c1c(F)cccc1Cl)c1cccc(Cl)c1	-10	-9	4	36
OCc1ccc(-c2cc(C(F)(F)F)cc(C(F)(F)F)c2)o1	3	-7	-18	-11
CCC(C)(C)OC(=O)c1cc([N+](=O)[O-])cc2c1-c1ccc([N+](=O)[O-])cc1C2=O	-1	-10	41	9
O=C(O)c1ccc(Sc2ccc(Cl)cc2)c([N+](=O)[O-])c1	-14	-4	17	21
O=C(Nc1ccc(Cl)cc1Cl)c1cc([N+](=O)[O-])cc2c1-c1ccc([N+](=O)[O-])cc1C2=O	-4	-11	53*	22
N#C/C(=C\Nc1cc(C(F)(F)F)cc(C(F)(F)F)c1)S(=O)(=O)Cc1ccc(Cl)cc1	-1	-9	18	100*
NC(N)=NS(=O)(=O)c1ccc(Cl)c(Cl)c1	-1	-5	15	26
O=C1NNC(SCc2ccc(Br)cc2)=Nc2ccccc21	-8	-6	0	96*
CCOC(=O)/C(C#N)=C/c1cn(-c2ccccc2)nc1-c1ccccc1	5	69*	2	-6
SMILES	TLR4 MyD88 blk	rat GALR2 ag	KOR antag MB	S1P1 agonist
Oc1c(Cl)c2nc3ccccc3nc2c2ccccc12	9	-12	22	8
O=C(Nc1ccc(N2CCOCC2)cc1Cl)C1CCN(C(=O)OCc2ccccc2)CC1	3	-8	8	101*
O=S(=O)(Oc1ccc(Cl)cc1)c1csc(C(F)(F)F)c1-c1ccccc1	3	-10	-25	-9
COc1ccc(/C=C2/N=C(c3ccccc3)NN(Cc3ccccc3)C2=O)cc1	2	-7	11	6
O=c1c2ccccc2c(=O)n2n1CCCC2	-8	-3	14	-29
COC(=O)c1cnn(-c2ccc(Cl)cc2)c1C=Nc1ccc(C)cc1	-5	13	3	-2
N#C/C(=N\O)C(=O)c1ccc(Cl)cc1	7	-4	13	5
COc1ccc(/C=C2/N=C(c3ccccc3)NC2=O)cc1	-2	15*	17	-33
CN(C)/C=C(\C#N)C(=O)Nc1ccc(F)c(Cl)c1	nt	-5	4	30
N#Cc1c(-c2cccs2)cc(-c2ccc(F)cc2)[nH]c1=O	3	-4	8	-18
O=C1CSCC(=O)N1c1csc(C(F)(F)F)c1-c1ccccc1	1	-5	17	100*
Cc1onc(-c2ccccc2)c1NC(=O)Nc1ccc(-n2ccc(C(F)(F)F)n2)cc1	3	-7	8	98*
O=c1ccc([N+](=O)[O-])cn1C1CCCCO1 (stereo not drawn)	22	-4	4	94*
CC(C)(C)c1csc(=S)n1CCc1ccccn1	-18	-9	17	16
CCOC(=O)CSc1c(C)[nH]c2ccccc12	-13	-8	16	-8
